Shown are actives, neighbours in structure and some others; about 4.7% of the full set was active somewhere.
D1 ag: agonists of human D1 dopamine receptor; P21728; HEK293 T-REx D1 cells, calcium flux, agonist mode; activation, % at 2 µM; actives 1% (n = 360,000); AID 504660
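Inducible HEK293 T-REx D1 cells, force-coupled to calcium signalling, were plated at 4000 cells/well with tetracycline and held overnight at 30 C. After no-wash calcium dye loading, compound-evoked calcium rise over 180 s flagged agonists.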
TRHR ag: agonists of human TRH receptor. TRHR cells, calcium flux fluo-8, FDSS agonist mode. actives 0.18% (n = 360,000). activation, % at 2 µM. P34981
Target sequence (P34981 whole entry, looked up): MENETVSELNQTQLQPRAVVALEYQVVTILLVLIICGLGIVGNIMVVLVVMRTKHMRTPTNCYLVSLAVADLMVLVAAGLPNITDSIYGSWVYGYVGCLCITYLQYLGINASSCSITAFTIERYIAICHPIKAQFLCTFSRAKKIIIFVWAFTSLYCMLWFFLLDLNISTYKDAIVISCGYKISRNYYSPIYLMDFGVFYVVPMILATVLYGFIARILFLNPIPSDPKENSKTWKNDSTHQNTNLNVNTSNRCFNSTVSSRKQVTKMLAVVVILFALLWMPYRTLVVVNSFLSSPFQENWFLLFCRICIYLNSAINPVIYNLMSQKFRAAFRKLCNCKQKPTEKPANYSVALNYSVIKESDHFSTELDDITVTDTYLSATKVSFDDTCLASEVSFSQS
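TRHR-expressing cells loaded with fluo-8 calcium dye; 23 nL library compound pin-transferred, kinetic FDSS fluorescence (Ex 480/Em 530) recorded about 180 s for agonist-induced calcium release, before a 10 nM TRH EC20 addition for potentiator mode.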
D1 potentiator: potentiators of human D1 dopamine receptor | HEK293 TREx D1 cells, calcium flux, dopamine EC20 potentiation | potentiation, % at 10 µM | actives 0.036% (n = 360,000); in the data active = potentiation above about 30%
TRHR PAM: TRH receptor (human) allosteric enhancement; TRHR cells, fluo-8 calcium fluorescence, EC20 TRH enhancement; P34981; actives 0.66% (n = 360,000); enhancement, % at 2 µM; in the data active = enhancement above about 30%
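TRHR-expressing cells loaded with fluo-8 calcium dye were read kinetically (ex 480/em 530) during compound addition, then stimulated with an EC20 of TRH (10 nM final). Enhancement of the Gq-mediated intracellular calcium response was scored.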
D1 antag: human D1 dopamine receptor antagonism | actives 3.2% (n = 360,000) | AID 504652 | HEK293 TREx D1 cells, calcium flux, dopamine EC80; hits give low values | activity change, negative = inhibition, % at 10 µM; in the data active = activity change below about -30%
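Tetracycline-induced HEK293 Trex D1 cells, force-coupled to calcium, dye-loaded; compounds added and read 180 s, then EC80 dopamine added and calcium flux tracked kinetically another 180 s.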
Of the large screens only hits and unclear results are named; the others gave an inactive call. Rule as the data show it, unless noted: active = activation above about 30%; inactive = the rest.

COC(=O)c1cccc(C23CC4(C2)[C@H](CN(Cc2cccnc2)[C@@H]4c2ccccc2)C3c2ccc(Cl)nc2)c1 (some centres not stated)	none
CCN(CC)S(=O)(=O)c1ccc2oc(SCc3ccc(F)cc3)nc2c1	D1 antag -36
CSc1ccc(CNC(=O)c2cc3c(=O)n(Cc4ccco4)ccc3nc2C)cc1	none
O=C(Cc1ccccc1[N+](=O)[O-])OCC(=O)c1c[nH]c2ccccc12	D1 antag -37.9
Cc1ccc(N2CCN(C(=O)C3CCN(c4ncnc5c4nc4n5CCCCC4)CC3)CC2)c(C)c1	none
COC(=O)N/N=C/c1cccs1	D1 antag -32
CC(C)(O)C#Cc1ccc(CN2CCN(CCc3ccccc3)C(CCO)C2)s1 (configuration not stated)	D1 antag -37
CC(C)n1nc(C(=O)Nc2ccc3c(c2)OCO3)c2ccccc2c1=O	D1 antag -32 (no result: D1 potentiator)
Cc1ccc(C)c(OCCC(=O)OCC(=O)N2CCN(S(=O)(=O)c3ccc(Cl)cc3)CC2)c1	none
CCOc1ccc(Nc2oc(-c3ccc(COc4ccc(OC)cc4)o3)nc2C#N)cc1	none
CN(C)c1ccc(/C=C2\SC(N3CCCCC3)=NC2=O)cc1	D1 ag 37
O=[N+]([O-])c1ccc(N/N=C\c2cccn2-c2ccccc2)nc1	D1 ag 37
CCCNC(=O)c1cnc2sc(N3CCCCCC3)nn2c1=O	none
Cc1ccc(-n2nc3c(=O)n(CCCC(=O)NCCc4ccccc4)nc(C)c3c2C)cc1	none
CC(O)c1cccc(NC(=O)CCCc2ccccc2)c1 (configuration not stated)	none
Cc1ccc(SCc2c(C(=O)N/N=C/c3ccoc3)nnn2-c2nonc2N)cc1	D1 antag -45
CCOC(=O)c1nnn(-c2nonc2N)c1-c1ccccc1	D1 antag -44
Cc1ccc(NC(=O)Nc2nnc(SCC(=O)N3CCCCC3)s2)cc1	none (no result: D1 antag)
Cc1sc2ncn(CC(=O)NCC(=O)N(C)Cc3ccccc3)c(=O)c2c1C	none
Cc1cccc(-c2nc3ccccc3c(=O)[nH]2)c1	D1 antag -30
CCOC(=O)c1cc2c(ccn2C)n1CC(=O)N1CCN(c2cccc(C(F)(F)F)c2)CC1	D1 antag -38
N#Cc1nc(-c2ccco2)oc1N1CCCC1	none
CCOc1ccccc1C(=O)N(Cc1cc(OC)c(OC)c(OC)c1)c1ccccn1	none
COC(=O)NNC(=O)c1ccccc1OC	none
O=C(Cc1ccccc1)Nc1sc2c(c1C(=O)Nc1cccc(Cl)c1)CCCCC2	none
Cc1ccc(Cn2c(SCc3ccc(C(=O)N4CCCCC4)cc3)nc3ccncc32)cc1	none
C=CCc1cccc2cc(C(=O)N3CCN(C(=O)c4ccccc4)CC3)c(=O)oc12	none
CCOC(=O)CSc1nc2c(cnn2-c2ccc(F)cc2)c(=O)[nH]1	none
Cc1ccc(N2C(=O)CSC2c2cccnc2)c(Cl)c1 (configuration not stated)	D1 antag -37.3
CCCS(=O)(=O)NCCc1sc2nc(-c3ccc(Cl)cc3)nn2c1C	none (no result: D1 antag)
O=C(CSc1nc2ccccc2o1)Nc1ccc(N2CCOCC2)cc1	D1 antag -44
Cc1cccc(C(=O)NCC(=O)OC(C(=O)Nc2cc(C(F)(F)F)ccc2Cl)c2ccccc2)c1 (configuration not stated)	D1 antag -30
O=S(=O)(NCc1ccc(Cl)cc1)c1cccc2cccnc12	none
Cc1ccc(-n2cc(-c3ccccc3)c3c(=O)[nH]cnc32)cc1	D1 antag -66
COc1cccc(NC(=S)NC(=O)Cc2ccc(Cl)cc2)c1	D1 ag 68
CCOc1c(Cl)cc(C(=O)N(Cc2ccc(N(C)C)cc2)Cc2ccco2)cc1Cl	none
COc1ccc2nc(NC(=O)c3nc(S(=O)(=O)Cc4cccc(C)c4)ncc3Cl)sc2c1	D1 antag -31
COC(=O)c1scc(C#N)c1N/N=C(\C#N)S(=O)(=O)c1ccc(Cl)cc1	D1 antag -32.4
CCn1cc(C(=O)N(C)Cc2ccccc2)c(=O)c2cc(S(=O)(=O)N3CCc4ccccc4C3)ccc21	none
CCNc1c2c3c(cccc3n(C)c1=O)C(=O)c1ccccc1-2	D1 ag 373.1, TRHR ag 151.1
N#CC(C#N)=C1C=C2C=C(N3CCOCC3)CCC2CC1 (configuration not stated)	D1 ag 522, TRHR ag 231
CNc1nc(Oc2ccccc2C(=O)OC)nc(SC)n1	D1 antag -40
CCCCOC(=O)c1ccc(NC(=O)Cn2nnc3sc4c(c3c2=O)CCCC4)cc1	none
O=C(CC1N=C2c3ccccc3N=C(SCc3ccccc3F)N2C1=O)NCCc1ccccc1 (configuration not stated)	none
Cc1cc(C)cc(NC(=O)C(NS(=O)(=O)c2cccc3nsnc23)c2ccccc2)c1 (configuration not stated)	none
Cc1cn2c(=O)cc(COC(=O)COc3ccc(C)c(C)c3)nc2s1	D1 antag -38.0
CC1CCN(S(=O)(=O)c2cc(C(=O)NCCc3ccccc3)n(C)c2)CC1	none
Nc1c2c(nc3ccccc13)CCC2	D1 antag -43
COc1cc(Cl)c(C)cc1NC(=O)C1CCCN(c2ncnc3onc(-c4ccc(F)cc4)c23)C1 (configuration not stated)	none
CN(C)C(=O)N(CCCN1CCOCC1)Cc1cccc2ccccc12	D1 antag -48.9
N#CC(C#N)=C1C=C2C=C(N3CCCCCC3)CCC2CC1 (configuration not stated)	D1 ag 383, TRHR ag 205, D1 antag -68
COCCCNC(=O)Cn1c(=O)n(-c2cccc(C)c2)c(=O)c2c1c1cc(C)ccc1n2C	none
CCn1c(N2CCN(C(=S)NC)CC2)nc2ccccc21	D1 antag -32.4
COC(=O)c1ccc(Oc2c(C)oc3cc(OCc4cnn(-c5ccccc5)c4)ccc3c2=O)cc1	none
CC(C)(O)C#Cc1ccc(CN2CCN(Cc3ccsc3)C(CCO)C2)s1 (configuration not stated)	none
C=C(C)CC1Nc2ccccc2NC1CC(=C)C (configuration not stated)	D1 antag -61.6
CC1(C)C=C(c2ccc(C=O)s2)CC(C)(C)N1C=O	D1 antag -31
O=C(CSc1cc(Cl)ccc1Cl)NCCCn1ccnc1	none (no result: D1 potentiator)
S=C(NC1CCCC1)NC1CC1	D1 antag -41
CCc1ccccc1NC(=O)Nc1cc(C(=O)NCc2ccccc2OC)ccc1N1CCCC1	none
CCCC12CN3CC(C)(CN(C1)C3c1ccc(OCc3ccccc3)cc1)C2=O (configuration not stated)	none
Cc1ccc(NC(=O)Cn2ccn(Cc3ccc(Cl)cc3)c(=O)c2=O)cc1C	none
c1cnc2c(C3NCCc4c3[nH]c3ccccc43)cccc2c1 (configuration not stated)	D1 ag 41.1, D1 antag -56.9
